The full ranking holds about 68,000 sequences; the median of “fluorescence intensity (a.u.)” is about 9,100, and the highest 2% start at about 16,000. This is one part of a sample in which the highest values are shown more often than they occur.
The sequences below were run against OsWRKY34 (Oryza sativa, UniProt Q0JBA9 1-250) (assay: protein-binding microarray (RPBM); PBS, 2% BSA, 51.3 ng/ul salmon testes DNA, 50 uM zinc acetate, 200 nM TF, 25 C, 1 h; high values mean tight binding). Details: protein: recombinant; tags: N-terminal polyhistidine and DsRed monomer fusion (pET32a); label: CyDye5-dUTP incorporated in the synthesized complementary strand; 3' TTTTT single-stranded linker to array surface; dsDNA, one strand shown.
In short: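 Ni–NTA purification followed expression in E. coli BL21-CodonPlus of transcription factors fused N-terminally to a polyhistidine tag and DsRed. At 200 nM in PBS with 2% BSA, salmon testes DNA and 50 µM zinc acetate, the protein was incubated for 1 h at 25 °C with a custom Agilent array that had been primer-extended with Cy5-dUTP and blocked with 2% BSA. After washing, the array was read on an Axon 4000B scanner. The binding signal is per-feature fluorescence intensity in arbitrary units.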

OsWRKY34, sequence (Q0JBA9 entry or part of it): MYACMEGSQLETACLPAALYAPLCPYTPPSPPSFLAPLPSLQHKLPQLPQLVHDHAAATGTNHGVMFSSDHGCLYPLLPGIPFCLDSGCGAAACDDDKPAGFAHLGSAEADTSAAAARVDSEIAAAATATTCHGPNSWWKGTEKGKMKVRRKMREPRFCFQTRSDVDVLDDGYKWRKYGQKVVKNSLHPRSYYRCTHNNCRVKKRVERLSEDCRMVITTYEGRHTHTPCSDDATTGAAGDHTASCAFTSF

Sequence | binding signal
GTCATCCTGTTTCACTGCTAGCTCTCCCTAAATTTTGAAACGGAGTCACCTAGTGCAG | 8490 fluorescence intensity (a.u.)
CTTATTTAGTTGGGGAAAATTTTTGGGTTTGTTTGTCACACGGAGTCACCTAGTGCAG | 11600 fluorescence intensity (a.u.)
AAACTTGAAGAAATTTGACTTTAGCTAAAGTCAAAACATCCGGAGTCACCTAGTGCAG | 10600 fluorescence intensity (a.u.)
GCCTCCGCCGCCGCCGCCGCCGCCGCGTCGTCTCCGACCGCGGAGTCACCTAGTGCAG | 9710 fluorescence intensity (a.u.)
GTCATTGTTTGGAGTGGAGTTTTGCTTAGATTAATCTGTCCGGAGTCACCTAGTGCAG | 8860 fluorescence intensity (a.u.)
GAAGAGCCGGCTCGTTCCTCTCCTTCCCGTTCACATTTCACGGAGTCACCTAGTGCAG | 8260 fluorescence intensity (a.u.)
TATACGACGCCGTTGACTTTTTAAGATACGTTAGACCATTCGGAGTCACCTAGTGCAG | 20300 fluorescence intensity (a.u.)
CGTTTTTTTTTTCATTCCATGTTTGCATTAGCTTCATTTCCGGAGTCACCTAGTGCAG | 13400 fluorescence intensity (a.u.)
CCGGAGAGGCGGTGGTGTTTGGATCGGGAGGGGAGAGATGCGGAGTCACCTAGTGCAG | 11500 fluorescence intensity (a.u.)
TAGCTAGCTCTTGTACAGGTTTCCTCACCTGCTGTATCGACGGAGTCACCTAGTGCAG | 8060 fluorescence intensity (a.u.)
CGTGTTCTTGCCTGCGTATATACGGTGTACGTACACACGTCGGAGTCACCTAGTGCAG | 8870 fluorescence intensity (a.u.)
GGTTTGGGTTCCTCTCTCGTCTCGTCTGTTTTGTTTTCCCCGGAGTCACCTAGTGCAG | 21900 fluorescence intensity (a.u.)
GGGGTATGAAATGTTTTTTTTTTCCTTTACGTTTCTTTTTCGGAGTCACCTAGTGCAG | 15400 fluorescence intensity (a.u.)
TATTTTTTGCATTTTGCTCCCTGATTTGAACTGTATTTCTCGGAGTCACCTAGTGCAG | 8660 fluorescence intensity (a.u.)
CTTCGCTTTCGTCACGTTCTTGATTTGGGCGGGCGCGGAGCGGAGTCACCTAGTGCAG | 8980 fluorescence intensity (a.u.)
CGTTGACTCCATCTCTTTAACATATTTTAGGAGCATGCTTCGGAGTCACCTAGTGCAG | 8610 fluorescence intensity (a.u.)
CCTCGTACGTGTTGGTGTTGCCAAGCCCAAGCCAGTAGTACGGAGTCACCTAGTGCAG | 8990 fluorescence intensity (a.u.)
CGCTTCCATCTCTCTCTGTCTCTCTTCTTTTTGACCTCTTCGGAGTCACCTAGTGCAG | 11900 fluorescence intensity (a.u.)
GTGTGGTGCGAGCAGTGATATTTTCTGTGTTGGGTCTGGGCGGAGTCACCTAGTGCAG | 8120 fluorescence intensity (a.u.)
TCCTGTGTTTTGCAATCCTCTGTTTTTACACTTGCATTCCCGGAGTCACCTAGTGCAG | 10400 fluorescence intensity (a.u.)
ATATATATATATATATATATATATATATATATAGGGACAGCGGAGTCACCTAGTGCAG | 9530 fluorescence intensity (a.u.)
TATATTGCTCTTAATTTATTTGTGTTACTTTTTATGTGTTCGGAGTCACCTAGTGCAG | 8330 fluorescence intensity (a.u.)
CGGGGTTTCACTTGGTTTTAATTGTTCCTGTGCTGCGTCGCGGAGTCACCTAGTGCAG | 18700 fluorescence intensity (a.u.)

Sequence | binding signal
TCCGTATTTTAATGTATGACGCTGTTGACTTTCGACCTACCGGAGTCACCTAGTGCAG | 13900 fluorescence intensity (a.u.)
GCGGTGGTGGTGGGCTTAGTGGAGGCGGAGGCGGCTGAGGCGGAGTCACCTAGTGCAG | 17400 fluorescence intensity (a.u.)
AATGTATGACACCGTTGACTTCTTGACCAACGTTTAACCACGGAGTCACCTAGTGCAG | 18700 fluorescence intensity (a.u.)
GGTGGGTGTTTTAATGTGACATGATATTTGTGGTTGGGTTCGGAGTCACCTAGTGCAG | 21700 fluorescence intensity (a.u.)
GTGGTTATTCAATTTGTTGCTTGTTTTTGTTTCAAGTTGGCGGAGTCACCTAGTGCAG | 10700 fluorescence intensity (a.u.)
ATATACTCCCTCCTTCCCTAAATGTTTGACGCCGTTGACTCGGAGTCACCTAGTGCAG | 11400 fluorescence intensity (a.u.)
CTCATCATCCCGTCCAAAATCAGCTGCCCGCGCCGACGACCGGAGTCACCTAGTGCAG | 8700 fluorescence intensity (a.u.)
GAGACTAATTCCGACCTTGACCAAACCAAACCCTACCAAACGGAGTCACCTAGTGCAG | 9200 fluorescence intensity (a.u.)
TACTGCAACTCTGCAAGCACATTGATCAATCGATCAATCCCGGAGTCACCTAGTGCAG | 8450 fluorescence intensity (a.u.)
GGCTGCTATATTGACCTTGCTCTTATTCCTTCATTCAATTCGGAGTCACCTAGTGCAG | 10500 fluorescence intensity (a.u.)
CACAACTATTTCTACTTTTATCATTCCTACCTTTTCTAATCGGAGTCACCTAGTGCAG | 8180 fluorescence intensity (a.u.)
CTCGCGCGCCCCGCCCGTTTCGCCTCGGCCGCCTCCTCCACGGAGTCACCTAGTGCAG | 8480 fluorescence intensity (a.u.)
AATTTTTTTTGGGGTTGCTGCTGTTTTTTTTGTGGAGGTTCGGAGTCACCTAGTGCAG | 9450 fluorescence intensity (a.u.)
GCTCACCTAACCCATTCACGTGGCGCCAAACCCTCAGGGGCGGAGTCACCTAGTGCAG | 8250 fluorescence intensity (a.u.)
GATGTGGATTTGGGATGTTAATTTGATTTGGGATTTGGGGCGGAGTCACCTAGTGCAG | 10600 fluorescence intensity (a.u.)
CGCCACCACTGCTGCCATCGTCAACATCCTATATGATTTTCGGAGTCACCTAGTGCAG | 13400 fluorescence intensity (a.u.)
CCATTGTTAGGGTTAAGTCTTATTTCACCACATCGTTTTTCGGAGTCACCTAGTGCAG | 8740 fluorescence intensity (a.u.)
GGGTTGATTTTGCTTCCTGCATCCCAGCGACATCGCCCAACGGAGTCACCTAGTGCAG | 11500 fluorescence intensity (a.u.)
CCCAGTTTTATTTCTGCAGTTCATTTTATGAGAGCATTCTCGGAGTCACCTAGTGCAG | 8120 fluorescence intensity (a.u.)
GTTTTTGTGCTTGGTGGTGGTGGTGGGTGATTTGCAGGGGCGGAGTCACCTAGTGCAG | 31700 fluorescence intensity (a.u.)
AATTTATGGAGATCATTTTTTTTCTGTTTCAAAGGAAAAACGGAGTCACCTAGTGCAG | 19200 fluorescence intensity (a.u.)
GTGGGGATTGGGTAGGAGAAGGAGTGGGGAATTAGGTTAGCGGAGTCACCTAGTGCAG | 12200 fluorescence intensity (a.u.)
GTGGGGTTGGGTTACGTGGTGGAGCTGAGCCCGGCGGCGCCGGAGTCACCTAGTGCAG | 11600 fluorescence intensity (a.u.)
